# Measurements reported in publication PMC10726135, “HNF4α isoforms regulate the circadian balance between carbohydrate and lipid metabolism in the liver”.
# Whole data set: some 18,000 sequences, median “log2 normalized intensity” near 0.36, cut for the highest 2% near 7.3. For the sample, the highest values were picked, then their nearest neighbours and some sequences at random.
# Target: T1, HNF4alpha8 (COS-7 nuclear extract) (Homo sapiens, UniProt P41235-5 1-452)
# T1 sequence: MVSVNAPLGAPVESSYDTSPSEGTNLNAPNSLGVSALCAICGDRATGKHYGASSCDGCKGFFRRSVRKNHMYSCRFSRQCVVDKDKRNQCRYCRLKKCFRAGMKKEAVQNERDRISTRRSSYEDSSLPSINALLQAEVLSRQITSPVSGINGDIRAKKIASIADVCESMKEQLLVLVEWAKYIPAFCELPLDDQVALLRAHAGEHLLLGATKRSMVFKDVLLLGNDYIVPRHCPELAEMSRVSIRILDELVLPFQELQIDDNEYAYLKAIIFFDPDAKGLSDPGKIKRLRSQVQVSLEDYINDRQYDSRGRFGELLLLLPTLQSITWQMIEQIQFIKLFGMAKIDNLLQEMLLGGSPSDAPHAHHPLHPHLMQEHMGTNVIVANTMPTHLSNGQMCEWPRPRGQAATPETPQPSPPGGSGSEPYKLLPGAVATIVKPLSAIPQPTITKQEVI
# Test: protein-binding microarray; COS-7 nuclear extract on double-stranded Agilent 4x180k PBM; binding buffer, salt, pH and temperature not given in the material; high values mean tight binding
# Conditions: chain copies: 2; label: 3' end of strand 1 on the slide; dsDNA, one strand shown
# How it was run: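 COS-7 cells were transiently transfected by CaPO4 with an expression vector for a human HNF4α isoform, and nuclear extracts were prepared from them. The extracts were applied to a custom Agilent SurePrint G3 4x180k array of double-stranded ~60-nt oligonucleotides, with ~44,000 test sequences spotted in quadruplicate. An Agilent G2565CA scanner imaged bound HNF4α at 2-µm resolution. Binding signal is the background-corrected, normalized gProcessedSignal from Agilent software.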
row,Sequence,binding signal [log2 normalized intensity]
1,AAATCTGCCCAACCTTTGCCCCTGGAGGGAGCCTAGGGAGATTAGAGTATCGGTCGA,4.18
2,CTGTGCAAGCCCCTGACCAAGGGTCATGCTGCCTAGGGAGATTAGAGTATCGGTCGA,3.96
3,GTCAAACAAAAGAAAATGTGCCCTTTGGACGCCTAGGGAGATTAGAGTATCGGTCGA,7.26
4,CCGCCCACCCTTTTTTTTCTTTCTTTTCCCGCCTAGGGAGATTAGAGTATCGGTCGA,1.46
5,GCCCTTTGCCCTTTGCCCAACCCTCTCCCAGCCTAGGGAGATTAGAGTATCGGTCGA,6.2
6,CCTGTTTGACCTTCGAACCCTTGCCATTTAGCCTAGGGAGATTAGAGTATCGGTCGA,7.81
7,ACTTTGACCTTGGCACTGAAGAATGTCTAAGCCTAGGGAGATTAGAGTATCGGTCGA,2.09
8,GATTGACTCAGGCATTCTGACCTTTGTCTCGCCTAGGGAGATTAGAGTATCGGTCGA,7.94
9,TGCATGCAAAAAGGCTGACCTTTGACTCTCGCCTAGGGAGATTAGAGTATCGGTCGA,8.15
10,TGGCCAAAGTTCAGTAAATCTTAGAGAACAGCCTAGGGAGATTAGAGTATCGGTCGA,2.27
11,GGCGCCGCTCTGAGTGACCTTTCACCCGCGGCCTAGGGAGATTAGAGTATCGGTCGA,7.77
12,TGTTCTTTACTTCCTTTTGTTCCTGCTCTAGCCTAGGGAGATTAGAGTATCGGTCGA,1.67
13,CCCCCTGTGATTACTTCCACTCTTGCAGATGCCTAGGGAGATTAGAGTATCGGTCGA,0.911
14,GATGTTCTACACTGCTTACCCTGCAGTGTGGCCTAGGGAGATTAGAGTATCGGTCGA,-0.757
15,AGCTACTAGCAAATCTGCCCAACCTTTGCCGCCTAGGGAGATTAGAGTATCGGTCGA,2.1
16,ATTCCTAAGTTCCAAAGGCCATCCACATTCGCCTAGGGAGATTAGAGTATCGGTCGA,2.4
17,TCCTTTTCTTTCACATACAAAATTTACTTTGCCTAGGGAGATTAGAGTATCGGTCGA,1.75
18,AAGTGACCCTGGTCTTTGCCCTTTCCTAGAGCCTAGGGAGATTAGAGTATCGGTCGA,3.98
19,CCCCGCCCGCAGCCCAGTCTTGGCCCCACCGCCTAGGGAGATTAGAGTATCGGTCGA,6.38
20,AGTGGTTTCAAGGTGACCCCACGGAGCTGCGCCTAGGGAGATTAGAGTATCGGTCGA,3
21,CATTTTTTTCCACCCTCCCCTCCCCCTCCTGCCTAGGGAGATTAGAGTATCGGTCGA,6.32
22,TATGTTAATGGCAGAATCAAAGGTCAAAATGCCTAGGGAGATTAGAGTATCGGTCGA,5.17

row,Sequence,binding signal [log2 normalized intensity]
1,CTTTGAGATTTGCATTCATGATCTTAGATAGCCTAGGGAGATTAGAGTATCGGTCGA,0.242
2,CACAGTGTTATTTGCTGAGGTGGGGGAGGTGCCTAGGGAGATTAGAGTATCGGTCGA,0.772
3,TTATATCAGAGGAATGTCTGACCAACCTGTGCCTAGGGAGATTAGAGTATCGGTCGA,0.807
4,ATTGGGTCCACACATTCCTAGACCTTTGACGCCTAGGGAGATTAGAGTATCGGTCGA,3.87
5,CAGCAAGCATTAATCCCTGAGCCTGGACCTGCCTAGGGAGATTAGAGTATCGGTCGA,2.58
6,GGCTAAACCTAGCCCCCTTTCCCTTATCTTGCCTAGGGAGATTAGAGTATCGGTCGA,2.81
7,ATGGACTTTGAAGGAGATTCCTGTGTCAGCGCCTAGGGAGATTAGAGTATCGGTCGA,1.23
8,ACACAGTACTTTGTACATGGGAATAGACATGCCTAGGGAGATTAGAGTATCGGTCGA,0.975
9,CTCAAGTGACCTTTGACCTCTGGCCTTTGCGCCTAGGGAGATTAGAGTATCGGTCGA,10.3
10,AGTGGAATGTGCCCTTTGACCTCTCTCTCCGCCTAGGGAGATTAGAGTATCGGTCGA,8.33
11,GTCCAGAGTTTAAATGACCTCTGCCCTTCCGCCTAGGGAGATTAGAGTATCGGTCGA,7.43
12,GTTGGGCAGAAGGTGTTTCAGATGGACCAAGCCTAGGGAGATTAGAGTATCGGTCGA,1.98
13,GCAAACCTACCTGAACTTTGCCCCAGAGGAGCCTAGGGAGATTAGAGTATCGGTCGA,6.74
14,GGGGCAGAGTGAGCAGCACTTTTGGAGTTTGCCTAGGGAGATTAGAGTATCGGTCGA,2.17
15,GTGTTGACCTCTGGACCTCATCTTCCTCCCGCCTAGGGAGATTAGAGTATCGGTCGA,5.2
16,TACCTTTCCTGCATTAACATCAACATGGACGCCTAGGGAGATTAGAGTATCGGTCGA,2.03
17,ACTAAAGGTTAAACATGTACTCTGTACTCCGCCTAGGGAGATTAGAGTATCGGTCGA,3.43
18,GGACTTGATCCAGGGCAAAGGTCATAATTTGCCTAGGGAGATTAGAGTATCGGTCGA,7.95
19,ATTCAGCATTGCTTGGGAGCAGTCCTTGGGGCCTAGGGAGATTAGAGTATCGGTCGA,-0.959
20,CTCGGCATCATGCCCTTTGGCCCCCAGAGCGCCTAGGGAGATTAGAGTATCGGTCGA,7.18
21,ATGCCAGATGACCTTTGCCCTTGACTTTTTGCCTAGGGAGATTAGAGTATCGGTCGA,9.28
22,CATACTTCTTCCTGTTTGACCTTCGAACCCGCCTAGGGAGATTAGAGTATCGGTCGA,10.1

row,Sequence,binding signal [log2 normalized intensity]
1,TATAGTTTATCTACCTTTGTACCTTTAGTAGCCTAGGGAGATTAGAGTATCGGTCGA,4.65
2,AACCCGCCCCCTCCCCCTGCCGGCGGCGCAGCCTAGGGAGATTAGAGTATCGGTCGA,6.05
3,TTACAGTGTGAATCTCCAACAAGGCAGGAGGCCTAGGGAGATTAGAGTATCGGTCGA,-0.531
4,GAGGTCTGGACCCTTGGCACTTTCACGATAGCCTAGGGAGATTAGAGTATCGGTCGA,1.79
5,TCTTGTGGTAATCTCTTTTGTGTTAGAGGGGCCTAGGGAGATTAGAGTATCGGTCGA,1.02
6,CCACTGCGACCTTTGCCCTCCCTAAATCCAGCCTAGGGAGATTAGAGTATCGGTCGA,7.84
7,AGATTCGGTGAGGGATTGTTTAGGTACAAAGCCTAGGGAGATTAGAGTATCGGTCGA,1.25
8,TCAGATGAGACTTTGGACTTTTGAACTAAGGCCTAGGGAGATTAGAGTATCGGTCGA,7.23
9,AACGGCCCAGGGTTAGAGGATGACCTTCCCGCCTAGGGAGATTAGAGTATCGGTCGA,3.71
10,ATTCCCTTTCTCCTCCCCTCCCCTCCCCCCGCCTAGGGAGATTAGAGTATCGGTCGA,6.78
11,CTTTGACCTCAGAGAGCCGGAAACTCCACCGCCTAGGGAGATTAGAGTATCGGTCGA,-0.861
12,CCTGACCTGCCCTTTGTCCCTCCTGCTAGTGCCTAGGGAGATTAGAGTATCGGTCGA,3.93
13,AACACTATCTTCTTTCAGTGTTGACCTTTGGCCTAGGGAGATTAGAGTATCGGTCGA,7.46
14,TCAAATATTTGGATAATGTGCCCTTTGTACGCCTAGGGAGATTAGAGTATCGGTCGA,7.39
15,ACTGCCCGCTGGCCTCCCCATCCTCATGACGCCTAGGGAGATTAGAGTATCGGTCGA,2.93
16,GGACTTGGGACTTTCGAGTTAATGCTGGAGGCCTAGGGAGATTAGAGTATCGGTCGA,3.2
17,TATTTGCTCACCAGTGACCAATAATGTAATGCCTAGGGAGATTAGAGTATCGGTCGA,0.199
18,GACCTCTGGACCTCATCTTCCTCCCCAATAGCCTAGGGAGATTAGAGTATCGGTCGA,4.6
19,AGAAGTTGGACTTTGTACATTCCAAATACGGCCTAGGGAGATTAGAGTATCGGTCGA,7.64
20,AATATCTCAGCACATGGCAGTGTACACTAGGCCTAGGGAGATTAGAGTATCGGTCGA,0.805
21,GGACTTTGGCCCTCAGCCCAATGTGGTAGGGCCTAGGGAGATTAGAGTATCGGTCGA,6.09
22,ACTTTGCCTTTTGGCTAAAGTCCAAATTCCGCCTAGGGAGATTAGAGTATCGGTCGA,6.01

row,Sequence,binding signal [log2 normalized intensity]
1,GTCCATCACCTGGCTCTGAAAAACAAAATGGCCTAGGGAGATTAGAGTATCGGTCGA,-0.567
2,TCTCTGGCTTGATCCCTGAACTTTGCTCCCGCCTAGGGAGATTAGAGTATCGGTCGA,8.76
3,CTGCCCTTTGGAACCTGCCCTCTGTCCCATGCCTAGGGAGATTAGAGTATCGGTCGA,4.63
4,CCACAACCTACCCTTTGCCCTGGACATATTGCCTAGGGAGATTAGAGTATCGGTCGA,3.27
5,TGACTTTCTTCCTATGGGATCAAAGTGCGAGCCTAGGGAGATTAGAGTATCGGTCGA,5.69
6,ATCCTGCCTCCATTAATTAACCTTTGAGCTGCCTAGGGAGATTAGAGTATCGGTCGA,6.76
7,AGTGGTTTAAAAACTTATCTTGTGACCTTTGCCTAGGGAGATTAGAGTATCGGTCGA,7.47
8,AATGTCTGGAAGTTCTTCCTTAAGTCTAACGCCTAGGGAGATTAGAGTATCGGTCGA,0.865
9,AGGACTTTGGACCGTCTTGTGGATCCTTGGGCCTAGGGAGATTAGAGTATCGGTCGA,5.27
10,TGCCTGCAGGAGAGAGCAAAGTCCACGCATGCCTAGGGAGATTAGAGTATCGGTCGA,6.82
11,ATTAGAGAACATGTACTTTGTACTGCTTATGCCTAGGGAGATTAGAGTATCGGTCGA,4.99
12,GTTATCTAATGGAGAGGATGGGGACAAAGGGCCTAGGGAGATTAGAGTATCGGTCGA,2.55
13,GCAAAGGTCAGCTCATTCCCTAGGGCTCGGGCCTAGGGAGATTAGAGTATCGGTCGA,-0.991
14,CAGGACTGCGTAACTTACAGTGCACTTTGAGCCTAGGGAGATTAGAGTATCGGTCGA,5.6
15,TGTCTTCTGACCTTTGGCAATATCTCCCAGGCCTAGGGAGATTAGAGTATCGGTCGA,3.96
16,TCACAACCTCCCTTTGAAGGAGCCACTGGTGCCTAGGGAGATTAGAGTATCGGTCGA,-0.869
17,GAGGAGACCTTTGGATATCATATCATCTTCGCCTAGGGAGATTAGAGTATCGGTCGA,2.39
18,GTGGTCCTAAAATTGACCTTTGATCACTCAGCCTAGGGAGATTAGAGTATCGGTCGA,10.2
19,CTGTTTGACCAAAGCTACTCATCATGAACTGCCTAGGGAGATTAGAGTATCGGTCGA,0.948
20,CTCTTTGGTGCAAAGGTCAGGACAAGGCTCGCCTAGGGAGATTAGAGTATCGGTCGA,4.73
21,GCAGTTTTTGATCAAGGAGGACTTTGGAATGCCTAGGGAGATTAGAGTATCGGTCGA,7.54
22,TGCCCAGCTTGAATCACTCACTGACCTCTTGCCTAGGGAGATTAGAGTATCGGTCGA,4.46
